Screens as filed in PubChem.
BAZ2B block: inhibitors of human BAZ2B bromodomain; Q9UIF8; AlphaScreen BAZ2B-H3K14Ac peptide displacement; Potency, µM (highest dose often 114 µM), usual class: inhibitors; actives 4.4% (n = 360,000); also: nearly all actives have a fitted effect of over 60% in size
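Multi-concentration screen (max 110 uM) measuring displacement of acetylated histone H3 peptide from BAZ2B by AlphaScreen, using 50 nM protein, 50 nM peptide and 10 ug/mL streptavidin donor plus Ni-chelate acceptor beads.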
Sfp inh: inhibitors of Bacillus subtilis Sfp phosphopantetheinyl transferase | Biochemical Sfp PPTase activity, qHTS | Potency, µM, most hits filed as inhibitors | AID 1490 | actives 3.5% (n = 310,000);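 also: the enzyme is Sfp with the accession as filed and its product quenches rhodamine fluorescence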
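After 15 min at room temperature with compound, 15 nM Sfp received 5 uM rhodamine-CoA plus 12.5 uM BHQ-2-ybbR (50 mM Hepes pH 7.6, 10 mM MgCl2). Rate came from the fluorescence difference over 30 min, ex 525/em 598 nm.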
G9a inh: G9a (human) methyltransferase inhibition; AID 504332; G9a H3K9 monomethylation, AlphaScreen, 2 h; actives 8.8% (n = 350,000); Q96KQ7; Potency, µM (doses to about 102 µM), most hits filed as inhibitors; also: nearly all actives have a fitted effect of over 75% in size
Target sequence (Q96KQ7 913-1193 limits assumed): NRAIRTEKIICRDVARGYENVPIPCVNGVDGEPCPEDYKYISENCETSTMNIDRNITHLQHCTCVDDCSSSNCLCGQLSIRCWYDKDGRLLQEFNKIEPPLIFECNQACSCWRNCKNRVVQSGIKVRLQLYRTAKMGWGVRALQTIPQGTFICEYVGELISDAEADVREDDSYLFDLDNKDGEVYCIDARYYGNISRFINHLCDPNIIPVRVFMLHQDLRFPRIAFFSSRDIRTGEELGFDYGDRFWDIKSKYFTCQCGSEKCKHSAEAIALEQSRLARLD
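Chemiluminescent proximity detection of H3K9 monomethylation, read after 10 min bead incubation in the dark. Reaction: 20 nM G9a, 500 nM biotin-H3K9 peptide, 20 uM SAM cofactor, 2 h, room temperature, following 15 min enzyme-compound preincubation.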
JMJD2A Tudor inh: inhibitors of human JMJD2A Tudor domain | O75164 | AlphaScreen JMJD2A-Tudor / H3K4me3 peptide binding | Potency, µM (highest dose often 114 µM), actives largely listed as inhibitors | actives 4.4% (n = 390,000) | AID 504339; also: nearly all actives have a fitted effect of over 50% in size
PLK1 PBD block: PLK1 (human) polo-box domain binding inhibition. P53350. actives 2.8% (n = 360,000). Potency, µM, hits mostly inhibitors. Plk1 PBD binding of FITC phosphopeptide, fluorescence polarization. AID 720504; also: series mostly up to about 57 µM; nearly all actives have a fitted effect of over 65% in size
HP1b binding inh: blocks HP1-beta chromodomain binding to methylated histone tails; P83916; AlphaScreen HP1-beta / biotin-H3K9me3 peptide binding; Potency, µM (titrated, usually from 114 µM), usual class: inhibitors; actives 0.56% (n = 390,000); AID 540317; also: nearly all actives have a fitted effect of over 70% in size
Target sequence (P83916 whole entry, looked up): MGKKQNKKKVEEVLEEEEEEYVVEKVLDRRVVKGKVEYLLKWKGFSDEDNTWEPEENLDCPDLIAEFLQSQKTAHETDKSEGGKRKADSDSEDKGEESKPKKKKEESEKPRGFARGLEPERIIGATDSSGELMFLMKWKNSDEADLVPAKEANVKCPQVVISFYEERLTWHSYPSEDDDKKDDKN
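Compound inhibition of the preformed complex between 50 nM HP1-beta and 50 nM biotinylated H3K9me3 peptide was read by AlphaScreen. Buffer was PBS pH 7.4 with 0.01% Tween-20. Incubations ran 30 min at room temperature, with 10 ug/mL donor/acceptor beads.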
Each line names hits and unclear results; the compound was inactive in the other large screens. Only some compounds are listed: those with a hit (about 12% of all), similar ones and a draw of the others. Calls follow the shape of the dose curve; as a rule, active = well fitted curve in the direction sought with a large enough effect; inconclusive = small, poorly fitted or top-dose-only effect, or another doubt; inactive = no such curve, though single readings can be large; an effect the other way counts as inactive or inconclusive.

CC(C)Nc1nnc(SCC(=O)Nc2ccc(F)cc2)s1	G9a inh 40µM
CCOC(=O)CCC(NC(=O)CC(=O)NC(CCC(=O)OCC)C(=O)OCC)C(=O)OCC (centres undefined)	G9a inh 71µM
Cn1c(CN2CCOCC2)c(C#N)c2ccccc21	G9a inh 32µM
C[n+]1ccccc1/C=N\O	none (no result: BAZ2B block, JMJD2A Tudor inh, PLK1 PBD block, HP1b binding inh)
COc1cccc(/C=N/n2c(C3CCCCC3)n[nH]c2=S)c1O	Sfp inh 79µM, G9a inh 2.5µM, JMJD2A Tudor inh 25µM
Cc1oc2c(O)c(O)ccc2c(=O)c1-c1ccccc1	BAZ2B block inconclusive, Sfp inh 50.1µM, G9a inh inconclusive, JMJD2A Tudor inh 8.91µM
Cc1ccc(-c2nnn(CC(=O)N(c3ccccc3)C(C(=O)NC3CCCC3)c3ccncc3)n2)o1 (centres undefined)	none
O=C(NNC(=S)Nc1ccccc1)c1cccnc1	G9a inh 56µM
CCCn1c(N)c(N(CCOC)C(=O)c2ccc([N+](=O)[O-])cc2Cl)c(=O)[nH]c1=O	G9a inh 50µM
S=c1[nH]ncn1NCc1ccc(Cl)cc1Cl	G9a inh 2.8µM, JMJD2A Tudor inh 32µM
CCCc1ccc(C2C3=C(CC(C)(C)CC3=O)NC3=C2C(=O)c2ccccc23)cc1 (centres undefined)	BAZ2B block 25µM, G9a inh 35µM, JMJD2A Tudor inh inconclusive
COc1ccccc1N(C(=O)c1ccncc1)c1nc(-c2ccc([N+](=O)[O-])cc2)cs1	BAZ2B block inconclusive, G9a inh 10µM, JMJD2A Tudor inh inconclusive, HP1b binding inh inconclusive
COc1ccccc1CCNC(=O)C(=O)NCC1OCCN1C(=O)c1ccc(Cl)cc1 (centres undefined)	none
CCCOC1CCCN(C(=O)c2ccc(OC3CCN(Cc4ccccn4)CC3)cc2)C1 (centres undefined)	none (no result: G9a inh)
O=C(NCC(c1ccco1)N1CCCCC1)c1cc2c(s1)CCCC2 (centres undefined)	none (no result: Sfp inh)
COc1ccc(O)c(/C=C2/SC(=S)N(Cc3ccccc3)C2=O)c1	BAZ2B block 32µM, Sfp inh inconclusive, G9a inh 4.5µM, JMJD2A Tudor inh 40µM, HP1b binding inh inconclusive
CCc1ccc(-n2cnc3cc(C(=O)NCc4ccc(C)cc4)ccc32)cc1	G9a inh inconclusive (no result: Sfp inh, PLK1 PBD block)
C[N+]1(C)CCC(=C2c3ccccc3CC(=O)c3sccc32)CC1	BAZ2B block 7.1µM, G9a inh 6.3µM, PLK1 PBD block 38µM
Cc1ccccc1NC(=S)NNC(=O)c1cccnc1	G9a inh 1.8µM, JMJD2A Tudor inh 22µM
O=C(COC(=O)c1ccc(C(F)(F)F)cc1)NC(=O)C1CCCCC1	none (no result: BAZ2B block, Sfp inh, G9a inh, PLK1 PBD block)
Cc1cc(C)nc(SCC(=O)O)n1	none
COCCNC(=O)CSc1nc2cc3c(cc2c(=O)n1CCCCCC(=O)NCCc1ccc(OC)c(OC)c1)OCO3	none (no result: Sfp inh, PLK1 PBD block)
O=C(Oc1c(Cl)cc(Cl)c2cccnc12)N1CCOCC1	none
CCc1ccc(OCC(=O)N/N=C/c2cc([N+](=O)[O-])ccc2N2CCOCC2)cc1	none
Cc1ccc(SCCC(=O)OC(C(=O)NC(N)=O)C(C)C)cc1 (centres undefined)	G9a inh inconclusive, JMJD2A Tudor inh 11µM, PLK1 PBD block inconclusive
c1ccc(COc2cccc(CN3CCCCC3)c2)cc1	BAZ2B block inconclusive, G9a inh 35.5µM, JMJD2A Tudor inh 25.1µM, HP1b binding inh inconclusive
Cc1cccc2nc(CSc3nnnn3-c3ccccc3)cn12	none
Cc1cc2c(C)cc(=O)[nH]c2cc1NC(=O)CCl	G9a inh inconclusive
CC(=O)Nc1nonc1-c1nnc(SCC(=O)Nc2ccc(C)cc2C)n1C	none (no result: Sfp inh, PLK1 PBD block)
O=C(Cc1ccsc1)NNC(=O)c1ccccc1Cl	none (no result: Sfp inh)
O=[N+]([O-])c1ccc(O)c(/C=N/n2cnnc2)c1	G9a inh 45µM
